Screens from PubChem BioAssay.
Sm TGR block: blocks Schistosoma mansoni thioredoxin glutathione reductase | Q962Y6 | purified TGR, DTNB reduction, TNB absorbance 405 nm | Potency, µM (top dose mostly 114 µM), for the others: top-dose activity change, negative = inhibition, actives largely listed as inhibitors | 360,000 compounds, 3% hits | AID 485364; further: nearly all actives have a fitted effect of over 60% in size
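First, TGR (20 nM dispensed) and NADPH were mixed with compound. Second, a 15 min room-temperature incubation followed. Third, further NADPH and then DTNB were added to start the reaction. Finally, TNB absorbance was monitored kinetically.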
RE007 growth inh: less growth of the S. pombe RE007 Vpr strain. S. pombe RE007 Vpr strain, BacTiter-Glo ATP luminescence, 24 h. Potency, µM (series often up to 92.2 µM), without a hit: top-dose activity change, negative = less growth, usual class: inhibitors. 360,000 compounds, 0.21% hits. AID 651644; active means well fitted falling curve with a large enough effect; inconclusive means small, poorly fitted or top-dose-only effect; inactive means no such curve, though single readings can be large or run the other way; further: nearly all actives have a fitted effect of over 50% in size
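Fission yeast strain RE007, carrying one chromosomally integrated HIV-1 vpr copy, was seeded at OD 0.01 in PMG+AL medium with 23 nL pinned compound. After 24 h at 30 °C and 99% humidity, viability was read by BacTiter-Glo luminescence.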
MARV entry inh: inhibitors of Marburg virus binding or cell entry; Marburg virus pseudotyped entry inhibition, cell reporter; Potency, µM (top dose mostly 37.8 µM), without a hit: at the top dose activity change, negative = inhibition, actives largely listed as inhibitors; 300,000 compounds, 1.8% hits; AID 540276; calls by dose curve; tested in HEK293 cells
LASV entry inh: inhibitors of Lassa virus binding or cell entry; 300,000 compounds, 1.2% hits; Potency, µM (highest dose often 37.9 µM), without a hit: top-dose activity change, negative = inhibition, most hits filed as inhibitors; Lassa virus pseudotype entry inhibition, cell reporter; calls by dose curve; tested in HEK293 cells; further: nearly all actives have a fitted effect of over 50% in size
HCV inhibitor: inhibitors of hepatitis C virus infection; Huh7.5.1 HCVcc-Cre infection, luciferase reporter, 44 h; Potency, µM (highest dose often 41.8 µM), for the others: at the top dose activity change, negative = inhibition, usual class: inhibitors; 340,000 compounds, 3.4% hits; AID 651820
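1,000 cells/well; 4 h culture; + compound; + HCVcc-Cre (~0.5 moi); 44 h; luciferase substrate, RT 15 min; read 15 sec.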
FMDV inh: foot and mouth disease virus antiviral activity; Potency, µM (doses to about 57.9 µM), for the others: at the highest dose activity change, negative = inhibition, usual class: inhibitors; 410,000 compounds, 1.2% hits; FMDV antiviral cell-based qHTS; calls by dose curve; tested in HEK293T cells; further: read-out not given here; nearly all actives have a fitted effect of over 45% in size
The depositor's hits bear a star; ? = inconclusive; / = no result given; [ ] = remark or other dose. An excerpt weighted towards active compounds, which were near 7.2% of everything screened. Unless noted, the call rests on the fitted dose curve; in most records, active means well fitted curve in the direction sought with a large enough effect; inconclusive means small, poorly fitted or top-dose-only effect, or another doubt; inactive means no such curve, though single readings can be large; an effect the other way counts as inactive or inconclusive. On the % scale 0 is the no-effect control and ±100 the full control effect; potency means the concentration at half of the fitted maximal effect.

SMILES	Sm TGR block	RE007 growth inh	MARV entry inh	LASV entry inh	HCV inhibitor	FMDV inh
Cc1ccccc1S(=O)(=O)Cc1ccc(C(=O)N2CCN(c3ccccc3F)CC2)o1	-10%	1%	?	?	10µM*	?
O=C(NCc1ccc2c(c1)OCO2)c1cc(-c2ccccn2)nc2ccccc12	1%	-16%	-33%[46.1 µM]	-27%	10µM*	-20%
Cc1ccc(NC(=O)Cn2c(-c3cncs3)nc3ccccc32)c(Br)c1	-11%	/	-13%[46.1 µM]	1%[46.1 µM]	/	-3%
CNc1cc(-c2ccc(O)cc2C)ncn1	/	-8%	/	/	/	20%
Brc1cnc(N2CCCC2)nc1N1CCOCC1	0%	-17%	-17%	0%	22µM*	-17%
CCCCN(CC)CCCNC(=O)c1c(C)oc2ncnc(N3CCOCC3)c12	-2%	/	/	21%[46.1 µM]	/	-5%
O=C(Nc1ccc2oc(-c3cccnc3)nc2c1)c1cccc(Br)c1	-9%	/	-13%[46.1 µM]	27%[46.1 µM]	/	-1%
O=C(CSC1=Nc2ccccc2C2=NC(Cc3ccccc3)C(=O)N12)Nc1cccc(Cl)c1 (configuration not stated)	1%	/	/	?	/	-24%
COc1ccccc1N1CCN(C(=O)c2cc3c(C)nc4ccccc4c3o2)CC1	0%	10%	?	11µM*	6.3µM*	?
FC(F)(F)c1cccc(NC(=S)N(CCCN2CCCC2)Cc2cccn2Cc2ccc(Cl)cc2)c1	15%	-5%	?	?	-8%	28µM*
Cc1ccc(CCNC(=O)c2c3c(nc4ccccc24)C(=O)N(C2CCCCC2)C3)cc1	-11%	/	/	-30%[46.1 µM]	/	-20%
Cc1cc(C(=O)CSc2nnc3ccccn23)c(C)n1-c1ccccc1	-6%	?	0.32µM*	0.89µM*	16%	3.2µM*
O=C(CC1SC(=O)N(c2ccccc2)C1=O)Nc1ccccc1 (configuration not stated)	?	?	14%	1%	12%	32%
COc1ccc(OC)c(-c2csc(NC(=O)CSCC(=O)Nc3cc(C)on3)n2)c1	1%	-14%	/	/	-29%	-7%
COc1cccc(CCNCc2cccc(C(F)(F)F)c2)c1	3%	-10%	?	-2%	-20%	-11%
O=C(c1ccoc1)N1CCN(c2cc(-c3ccccc3)nc3cc(-c4ccccc4)nn23)CC1	/	-24%	/	/	/	35µM*
CCN(CC)c1ccc(/C=c2\sc3nnc(-c4ccccc4Cl)n3c2=O)cc1	8%	2%	3%	?	-15%	-22%
Cc1ccccc1CS(=O)(=O)CCC(=O)NCCCN1CCN(c2ccccc2F)CC1	9%	4%	-20%	10%	?	-15%
Cc1ccc(-c2nc3cccnc3o2)cc1NC(=O)COc1ccc(C(C)(C)C)cc1	-16%	30%	?	10µM*	?	?
COc1ccc(/C=N/Nc2nc(Nc3ccccc3)nc(N3CCCC3)n2)cc1	7%	0%	5%[46.1 µM]	6%	10µM*	-11%
Cc1ccc2[nH]nc(C(=O)N3CCOc4ccc(CN5CCc6sccc6C5)cc4C3)c2c1	/	/	/	/	/	-21%
CC(=O)Nc1cc(-c2nn3c(C)nnc3s2)ccc1C	3%	-7%	/	/	9%	2%
O=C(CC1N=C2c3ccccc3N=C(SCc3ccc(Cl)cc3)N2C1=O)NCCc1ccccc1 (configuration not stated)	7%	/	/	?	/	-2%
COc1cccc2cc(-c3cc(=O)oc4ccc(O)cc34)oc12	-20%	-12%	/	/	-19%	-7%
Cc1ccc(NC(=O)c2ccc(=O)[nH]n2)cc1S(=O)(=O)Nc1ccc(SC(F)F)cc1	/	-6%	/	/	3.2µM*	35%
SMILES	Sm TGR block	RE007 growth inh	MARV entry inh	LASV entry inh	HCV inhibitor	FMDV inh
COc1cccc(OC)c1OC[C@H](C)CNC[C@@H]1CCCO1	/	/	-13%	/	/	/
CCOC(=O)Cc1csc(NC(=O)C(CC(C)C)NC(=O)C2CCCCC2)n1 (configuration not stated)	-7%	0%	/	/	14µM*	-19%
Cc1cc(C)nc(N2CCN(C(=O)c3ccc(S(=O)(=O)N4CCCCCC4)cc3)CC2)n1	4%	-6%	2%[46.1 µM]	29%	11µM*	?
CCOC(=O)c1cc([N+](=O)[O-])cc([N+](=O)[O-])c1Sc1ncnc2nc[nH]c12	/	12%	?	1.4µM*	?	22µM*
O=S1(=O)N=C(Nc2nc3c(s2)CCCC3)c2ccccc21	-29%	-2%	?	7.1µM*	-7%	-42%
CCOc1cc(CNc2ccccc2)cc(Br)c1OCC(=O)NC(C)(C)C	2%	5%	?	?	13µM*	/
CCOC(=O)c1ccc(NC(=O)C2C3C=CC(O3)C2C(=O)O)cc1 (configuration not stated)	56µM*	/	/	/	/	/
COc1cc(CNc2ccc3[nH]c(=O)[nH]c3c2)ccc1OCc1cccc(C)c1	?	-18%	-20%	?	6.3µM*	-16%
CCOC(=O)Cc1csc(NC(=O)c2ccc(NC(C)=O)cc2)n1	-9%	4%	0%	5%	-6%	-12%
Cc1cc(C(C)(C)C)oc1C(=O)N(CC(=O)NC1CCCC1)c1c(C)cccc1C	-4%	16%	10µM*	?	10µM*	34%
COC(=O)c1ccc(NC(=O)C2C3C=CC(O3)C2C(=O)O)cc1 (configuration not stated)	?	?	10%	8%	4%	-24%
Cc1ccc2nc(-c3ccc(NC(=O)COC(=O)c4ccc([N+](=O)[O-])o4)cc3)sc2c1	-17%	7%	4µM*	7.1µM*	13%	-63%
Nc1c(C(=O)NCc2ccccc2)c2nc3ccccc3nc2n1CCCN1CCOCC1	-6%	4%	?	-24%	-6%	-12%
O=C(NCC1Cc2cccc(-c3cnccn3)c2O1)c1ccc2c(c1)OCCO2 (configuration not stated)	/	/	/	/	/	47%
Cc1ccccc1OCC(O)CN1CCN(CCN2C(=O)c3cccc4cccc(c34)C2=O)CC1 (configuration not stated)	-8%	29%	?	?	?	?
CCOc1cc(/C=C/C(=O)OCC(=O)NC2CCS(=O)(=O)C2)ccc1OCc1ccccc1 (configuration not stated)	-2%	-5%	26%[46.1 µM]	-25%	13µM*	-15%
CCOc1ccccc1CNC(=O)CCCc1cn(C)c2ccccc12	1%	7%	-5%	-16%	0%[8.37 µM]	-26%
COc1cccc(NC(=O)C2C3C=CC(O3)C2C(=O)NCc2cccnc2)c1 (configuration not stated)	50µM*	-11%	?	5%	6%	8%
CCN(c1ccccc1)S(=O)(=O)c1ccc2[nH]cc(C(=O)NCc3ccc(C)cc3)c(=O)c2c1	7%	/	/	?	/	-6%
